# Compound activity: PubChem, Broad Institute
# aSyn UTR act – Activators working through SNCA 5'UTR binding (MLPCN); alpha-synuclein 5'UTR reporter, activators screen; activity score, % (tested at 7.5 µM), hits read low; 7.1% of 300,000 active; AID 1814; in the data active = activity score below about -60%
# An asterisk follows results filed as active. Only a sample is shown.
SMILES,aSyn UTR act
COc1cccc2cc(-c3cn4cccc(C)c4n3)c(=O)oc12,-154.4*
COc1ccc(/C=C2\CCC(C3CCCC3)C2=O)cc1 (stereo unspecified),-179.1*
COc1ccc2[nH]c(=O)c(CNc3ccccc3C)cc2c1,-93.8*
COCCCN(C(C)=O)c1nc(-c2ccccc2)cs1,-145.9*
O=C(NC12CC3CC(CC(C3)C1)C2)c1ccc(-c2ccc(Br)cc2)o1,-245.9*
O=C(Nc1ccnc(-c2cccnc2)n1)c1ccc(Cl)cc1,-116.7*
Cc1cc(=O)oc2cc(Nc3ccccc3)ccc12,-89.6*
CCn1c(=O)oc2cc(NC(=O)CCl)ccc21,-104.0*
Cc1cc(NC(=O)CSc2ccc(-c3ccc(Br)cc3)nn2)no1,-67.2*
Cc1ccc(C(=O)Nc2ccc3c(c2)OCCO3)c(C)c1,73.5
CCOc1ccc(-c2cc(C(=O)N3CCN(c4ccccn4)CC3)c3ccccc3n2)cc1,-67.9*
Cc1ccc(-c2csc(NC(=O)CSC3=NCCS3)n2)cc1,-98.9*
Oc1cccc2c(NC(=S)Nc3ccc(OC(F)F)cc3)cccc12,-138.1*
COc1ccc(NC(=O)Nc2nnc(-c3ccccc3F)s2)cc1,-134.3*
c1ccc(-c2cnc(-c3ccccc3)nc2)cc1,-66.4*
Cc1ccc(Nc2nc(N)nc(-c3oc4ccccc4c3C)n2)cc1,91.1
COCCn1c(C)cc(C(=O)CSc2nc3ccccc3c(=O)n2Cc2ccco2)c1C,-176.1*
CCc1sc(C(=O)Nc2nc(C)cs2)cc1C,-81.9*
Cc1ccc(NC(=O)Nc2nnc(-c3ccccc3)o2)cc1,-74.6*
O=c1c(-c2ccc(Cl)cc2)cnc2n1CCS2,-83.5*
C=CCOC(=O)C1=C(C)NC(SCC)=C(C#N)C1c1ccc(Cl)cc1 (stereo unspecified),67.0
COC(=O)c1ccc(NC(=O)c2ccc3c(c2)OCO3)cc1,-143.7*
O=[N+]([O-])c1ccc(/C=C/c2ccncc2)cc1,-70.8*
Clc1cccc(Cl)c1COn1nnc2ccccc21,-149.1*
CCCC(C(=O)Nc1ccc2c(C)cc(=O)oc2c1)c1ccccc1 (stereo unspecified),-65.8*
SMILES,aSyn UTR act
O=c1[nH]c(/C=C/c2ccccn2)nc2ccccc12,-176.1*
CCCCCc1nc2c(C#N)c(-c3ccc(Cl)cc3)ccn2n1,-64.6*
Cc1csc(NC(=O)c2ccc(S(=O)(=O)N3CCCC3)cc2)n1,-62.3*
O=C(NC(=S)Nc1ccc(N2CCCCC2)cc1)c1cccs1,-103.8*
Cc1ccccc1Nc1nc(N)nc(COC(=O)c2ccccc2)n1,-198.3*
Cc1ccc2c(Cl)c(C(=O)NCC3CCCO3)sc2c1 (stereo unspecified),-137.3*
Cc1ccnc(NC(=O)CCNC(=O)c2ccc(Cl)cc2)c1,-110.3*
O=C(COc1ccc(Cl)cc1Cl)Nc1cccnc1,-122.0*
CC(=O)c1sc(NC(=O)c2ccc(C)c(C)c2)nc1C,-86.3*
O=C(COc1ccccc1Cl)Nc1cccnc1,-127.6*
O=C(Nc1ccc(Cn2cccn2)cc1)c1ccc(COc2ccccc2Br)cc1,-107.4*
COc1ccc(-c2csc(Nc3cccc(C)n3)n2)cc1C,-216.3*
c1ccc(-c2ncc3c(ccc4ccccc43)n2)cc1,68.1
O=C(Nc1ccn(Cc2ccccc2F)n1)c1ccc(COc2ccc(Br)cc2)cc1,-68.5*
Cc1cccc(NC(=S)NNC(=O)c2sccc2C)c1,-134.2*
CC(C)(C)c1ccc(OCC(=O)O/N=C(\N)c2ccncc2)cc1,-76.7*
Cc1nc2sc(-c3ccccc3)nn2c(=O)c1Br,-77.9*
CC(C)C(=O)Nc1nc(-c2ccc3c(c2)CCN3C(=O)C2CC2)cs1,-101.5*
CC1=NN(C(N)=S)C(=O)C1N=Nc1ccc(Cl)cc1 (stereo unspecified),-143.2*
Cc1ccc(-c2csc(NC(CO)c3nc4ccccc4n3CCOCCO)n2)cc1 (stereo unspecified),-71.4*
Cc1nc(Nc2cnc(/C=C/c3cc(C(=O)Nc4cccc(C(F)(F)F)c4)ccc3C)cn2)cc(N2CCNCC2)n1,81.2
O=C(Nc1cccc(Cl)c1Cl)c1ccc(-c2ccccc2)cc1,-158.8*
CSCC(=O)Nc1nc(-c2ccc3c(c2)OCCO3)cs1,-116.9*
O=[N+]([O-])c1ccccc1S(=O)(=O)Oc1ccccc1/C=N/n1cnnc1,-79.4*
N#CCSc1ccc2nc(-c3ccccc3)cn2n1,-103.7*
SMILES,aSyn UTR act
CC(=O)Nc1ccc(/C=C/c2ccc3cccc([N+](=O)[O-])c3n2)cc1,-112.0*
CN(Cc1ccsc1)C(=O)CCc1nnc(CCCc2ccccc2)o1,-118.6*
CCOC(=O)c1oc2cccc(OC(C)=O)c2c1C,-84.7*
Cc1oc2cc(O)ccc2c(=O)c1-c1cnn(-c2ccccc2)c1,-76.9*
Cc1ccc(-c2nn3c(C)nnc3s2)cc1NC(=O)c1cccs1,-64.1*
O=c1c2c(nc3cc(-c4ccccc4Cl)[nH]n13)CCS2,-148.6*
COc1ccc(OCc2cc(C(=O)N3CCC(OC)CC3)no2)c2ccccc12,-69.5*
